{"source": "PubChem BioAssay", "note": "Unmarked numbers belong to inactive results. The rule behind the calls is not given here.", "data": [{"target": "Pantothenate synthetase (Mycobacterium tuberculosis (strain ATCC 25618 / H37Rv)) (UniProt P9WIL5)", "sequence (P9WIL5 whole entry, looked up)": "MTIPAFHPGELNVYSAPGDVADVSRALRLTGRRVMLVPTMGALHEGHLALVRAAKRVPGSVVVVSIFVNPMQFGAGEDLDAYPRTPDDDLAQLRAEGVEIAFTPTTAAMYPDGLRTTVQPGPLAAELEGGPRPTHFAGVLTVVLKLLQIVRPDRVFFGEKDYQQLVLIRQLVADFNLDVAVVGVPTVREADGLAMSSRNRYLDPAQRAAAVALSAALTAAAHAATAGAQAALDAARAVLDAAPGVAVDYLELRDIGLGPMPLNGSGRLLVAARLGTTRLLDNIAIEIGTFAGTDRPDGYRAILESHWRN", "assay": "Recombinant Mtb pantothenate synthetase (PanC) inhibitors, coupled enzyme, confirmatory (AID 375);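 note: 0% = full reaction with vehicle and 100% = no enzyme background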", "details": "coupled enzyme assay; at 10 µM, hits give high values", "units": {"inhibition": "%"}, "values": [{"smiles": "CCCn1c(SCC(=O)N2CCN(c3ccccc3)CC2)nc2ccccc2c1=O", "inhibition": 0}, {"smiles": "Cc1nc2c3cnn(-c4ccccc4)c3ncn2n1", "inhibition": 7}, {"smiles": "O=C(CN1CCN(c2ccc(F)cc2)CC1)OCc1ccccc1", "inhibition": 3}, {"smiles": "CCOc1ccc(S(=O)(=O)Nc2cccc(Cl)c2)cc1", "inhibition": 1}, {"smiles": "CCOC(=O)C1CCN(C(=O)COc2ccc(Cl)cc2Cl)CC1", "inhibition": 0}, {"smiles": "Cc1ccc(S(=O)(=O)N2CCCC2C(=O)OCc2nc3ccccc3s2)cc1", "note": "(stereo not given)", "inhibition": 0}, {"smiles": "CCSCc1nnc(SCC(=O)Nc2cccc(SC)c2)n1C", "inhibition": 4}, {"smiles": "Cc1nc2sc(C(c3cccc(F)c3)N3CCCCC3)c(O)n2n1", "note": "(stereo not given)", "inhibition": 0}, {"smiles": "CC1CN(C(=O)CSc2nnc(-c3ccc(Cl)cc3)n2C)CC(C)O1", "note": "(stereo not given)", "inhibition": 0}, {"smiles": "Cc1cccc(-n2ncc3c(NCc4cccnc4)ncnc32)c1", "inhibition": 7}, {"smiles": "CCCOc1ccc2nc(NC(=O)OC)[nH]c2c1", "inhibition": 0}, {"smiles": "CC(=O)Nc1ccc(NC(=O)c2cc(C)nn2-c2ccccc2)cc1", "inhibition": 2}, {"smiles": "CC(C)CN(CC(C)C)C(=O)CS(=O)(=O)Cc1ccccc1", "inhibition": 0}, {"smiles": "Cc1nnc(NCCc2ccccc2)n(N)c1=O", "inhibition": 5}, {"smiles": "Cc1cccc(NC(=O)C2CCCN2C(=O)OCC(C)C)c1C", "note": "(stereo not given)", "inhibition": 0}, {"smiles": "CC(=O)Nc1ccc(OC(=O)c2cccs2)cc1", "inhibition": 0}, {"smiles": "CCOc1ccccc1C1C(C(=O)Nc2ccc(OC)cc2)=C(C)Nc2nc(CCCO)nn21", "note": "(stereo not given)", "inhibition": 0}, {"smiles": "O=C(CN1C(=O)NC(Cc2ccccc2)C1=O)Nc1ccccc1", "note": "(stereo not given)", "inhibition": 0}, {"smiles": "CCN(CC)c1nc2cc(OC)ccc2cc1C#N", "inhibition": 0}, {"smiles": "c1ccc2c(c1)CNc1ccccc1C2", "inhibition": 0}, {"smiles": "Cn1c(Cl)nc2ccccc21", "inhibition": 0}, {"smiles": "O=C(O)CCc1ccc(-c2ccc(F)cc2)n1CCC(=O)O", "inhibition": 0}, {"smiles": "COCCOC(=O)c1cc(C(=O)c2cc(F)ccc2O)coc1=N", "inhibition": 2}, {"smiles": "O=C(OCc1cccs1)c1ccccc1NS(=O)(=O)c1ccc2c(c1)OCCO2", "inhibition": 0}, {"smiles": "CCOC(=O)C1CCCN(C(=O)CNS(=O)(=O)c2ccc(Br)s2)C1", "note": "(stereo not given)", "inhibition": 8}, {"smiles": "CCCc1cc(N2CCCC2)n2nc(C)c(-c3ccccc3)c2n1", "inhibition": 0}, {"smiles": "CCC(=O)Nc1ccc(NC(=O)c2ccccn2)cn1", "inhibition": 0}, {"smiles": "O=c1[nH]c(NCc2ccco2)nnc1Cc1ccccc1Cl", "inhibition": 0}, {"smiles": "Cc1cccc(NC(=O)CCn2ccnc2C)c1", "inhibition": 0}, {"smiles": "Cc1csc2nc3ccccc3c(=O)n12", "inhibition": 11}, {"smiles": "CCOC(=O)CN1C(=O)C(=O)c2cccc(C)c21", "inhibition": 0}, {"smiles": "Cn1cnc2c1c(=O)[nH]c(=O)n2C", "inhibition": 0}, {"smiles": "COc1ccc(N2CCN(C(=O)C(C)(C)Oc3ccc(Cl)cc3)CC2)cc1", "inhibition": 0}, {"smiles": "CN(Cc1ccccc1)Cc1c[nH]c2ccccc12", "inhibition": 0}, {"smiles": "CCCCOc1ccc(C2C3CN(C(=O)OCC)CC=C3C(C#N)=C(N)C2(C#N)C#N)cc1OC", "note": "(stereo not given)", "inhibition": 0}, {"smiles": "O=C1CC(c2ccc(Cl)cc2)n2nc(N3C(=O)c4ccccc4C3=O)nc2N1", "note": "(stereo not given)", "inhibition": 5}, {"smiles": "CCOC(=O)C1=C(Cn2cnc3ccccc32)NC(=O)NC1c1cc(C)ccc1C", "note": "(stereo not given)", "inhibition": 0}, {"smiles": "CC1C(=O)C(C)C(c2cccs2)NC1c1cccs1", "note": "(stereo not given)", "inhibition": 0}, {"smiles": "O=C(c1c(F)cccc1F)N(Cc1ccccn1)C1CCCC1", "inhibition": 1}, {"smiles": "O=C(CN(Cc1ccco1)C(=O)c1cc(=O)[nH]c2ccccc12)Nc1ccccc1Br", "inhibition": 0}]}]}
